HSF1 inhib – HSF1 inhibition; NIH3T3-HGL HSE-luciferase, MG132-induced, luminescence 8 h; active compounds read low; activity change, negative = inhibition, % at 7.5 µM (by protocol); 300,000 tested, 0.77% active; AID 2098;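 active means more than half of replicate wells show activity change below -50%, luminescence cut by over half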;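 further: luciferase reports HSF-1 transcriptional activity via heat shock element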
SMARCA2 act – increases SMARCA2 function in MMTV reporter cells | 370,000 tested, 1% active | MG213 cells, MMTV-luciferase reporter, dexamethasone, overnight | AID 652017 | activation, % at 9.1 µM; in the data active means activation above about 7.8%
AI-2 QS modul – modulates the Vibrio harveyi AI-2 quorum sensing system; activity change, % at 7.5 µM; Vibrio harveyi JMH597 AI-2 luminescence/OD600 ratio, 9 h; active compounds read low; strain lacks LuxN and CqsS sensors; 0 = neutral-control median; 300,000 tested, 0.4% active; in the data active means activity change below about -75%, passing the limit was not always enough;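 further: luminescence divided by OD600 gain over 9 h not by final OD600 alone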
GAA850 FXN act – activators of GAA850 frataxin (FXN) promoter. HEK293 lucGAA850 FXN promoter luciferase reporter, 24 h; percent of 10 µM SAHA response. activation, % at 6 µM. 360,000 tested, 0.56% active. AID 540364;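 active means activation above the average of all compounds screened plus 3 SD, cutoff fixed separately per campaign, cut at about 7.5% in these data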
HSP90 inh – blocks HSP90-mediated luciferase refolding in reticulocyte lysate. Rabbit reticulocyte lysate, luciferase refolding luminescence, 3 h. inhibition, % at 5.6 µM. 290,000 tested, 0.91% active;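 active means inhibition above the screen-wide mean plus 3 SD, computed separately per campaign, cut at about 16% in these data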;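 further: inhibitors lower the luminescence because luciferase stays unfolded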
PG9 Ab binder – PG9 antibody binding by small molecule; TR-FRET gp120-PG9 antibody binding; inhibition, % at 6.7 µM; 360,000 tested, 0.43% active; AID 624416; in the data active means inhibition above about 8.5%
HSP90 confirm – HSP90 inhibition, confirmation assay; AID 1846; shares compounds with HSP90 inh; 2,300 tested, 64% active; inhibition, % at 5.9 µM; rabbit reticulocyte lysate, luciferase refolding luminescence, 3 h; in the data active means inhibition above about 18%
FLuc counter – firefly luciferase inhibition, HSP90 counter-screen; shares compounds with HSP90 inh; inhibition, % at 5.9 µM; 2,300 tested, 48% active; AID 1847; purified native firefly luciferase, luminescence;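 active means inhibition above the mean inhibition of all tested sample wells plus 3 SD, cut at about 10% in these data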
Target sequence (P08659 whole entry, looked up): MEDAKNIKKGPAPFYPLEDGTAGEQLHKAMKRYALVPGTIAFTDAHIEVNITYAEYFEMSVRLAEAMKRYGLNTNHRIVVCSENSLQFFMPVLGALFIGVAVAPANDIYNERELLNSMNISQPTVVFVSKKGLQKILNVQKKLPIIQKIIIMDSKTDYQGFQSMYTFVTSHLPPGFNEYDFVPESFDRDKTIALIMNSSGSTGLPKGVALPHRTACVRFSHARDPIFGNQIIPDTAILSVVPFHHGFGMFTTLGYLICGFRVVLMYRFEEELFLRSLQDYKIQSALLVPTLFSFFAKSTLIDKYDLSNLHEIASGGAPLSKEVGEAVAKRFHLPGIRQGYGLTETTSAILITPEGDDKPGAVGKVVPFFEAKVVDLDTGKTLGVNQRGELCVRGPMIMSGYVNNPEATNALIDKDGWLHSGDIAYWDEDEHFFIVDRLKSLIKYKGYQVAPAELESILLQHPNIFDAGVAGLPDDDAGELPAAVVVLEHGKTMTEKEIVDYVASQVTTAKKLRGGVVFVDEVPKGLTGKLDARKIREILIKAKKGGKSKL
Numbers stand for hits; - = inactive; ? = inconclusive; . = no result given. Shown are actives, neighbours in structure and some others; about 3.4% of the full set was active somewhere.

SMILES	HSF1 inhib	SMARCA2 act	AI-2 QS modul	GAA850 FXN act	HSP90 inh	PG9 Ab binder	HSP90 confirm	FLuc counter
Cc1cc(C=C2C(=O)c3ccccc3C2=O)c(C)n1-c1ccccc1	?	-	-	-	-	-	.	.
CNC(=O)c1nnsc1S(=O)(=O)c1ccc(Cl)cc1	-	-	-95	-	-	-	.	.
CCOC(=O)c1c(C)[nH]c(C(=O)N/N=C\c2ccccc2O)c1C	-	-	-	-	-	-	.	.
O=C(Nc1ccccc1)Nc1ccc2ocnc2c1	-	-	-	-	-	-	.	.
CC(=O)N(/N=C1\Sc2ccccc2C1=O)c1cccc(C)c1	-	-	-	-	40	-	76	-
CC(NC(=O)C(NC(=O)OCc1ccccc1)C(C)O)C(=O)OCc1ccccc1 (stereo unspecified)	.	-	.	.	.	-	.	.
CC(C)C(=O)Nc1nc2cc3c(cc2s1)OCCO3	-	-	-	-	28	-	40	34
CCCCN(CCCC)CC(O)c1cc(Cl)cc2c1-c1ccc(Cl)cc1/C2=C/c1ccc(Cl)cc1 (stereo unspecified)	.	-	.	.	.	.	.	.
COc1ccc(OC)c(/C=C/C(=O)Nc2ccc3c(c2)CCC3)c1	-	-	-	-	-	-	.	.
O=C(CN1CCN(c2ccccc2)CC1)N1N=CCC1c1ccccc1 (stereo unspecified)	-	-	-	-	39	-	-	-
CCc1nnc(N/N=C/c2ccc(N3CCC(C)CC3)c([N+](=O)[O-])c2)n1N	-	-	-	-	21	-	-	-
COc1cccc(Nc2nc(-c3sc(NC(=O)c4ccccc4)nc3C)cs2)c1	-	-	-	-	44.9	-	-	-
O=C1c2ccc(Br)cc2C(=O)N1c1ccc(Cl)cn1	-	-	-	-	-	-	.	.
O=C(NC1CCCCN(Cc2ccc(Cl)cc2)C1=O)c1ccc(Cl)cc1Cl (stereo unspecified)	.	-	.	.	.	.	.	.
CC1(C)C(=O)NCCN1C(=O)CC1C(=O)NCCN1CC(c1ccccc1)c1ccccc1 (stereo unspecified)	-	-	-	-	24	-	-	-
COc1ccc(OC)c(NC(=O)c2nc(S(=O)(=O)Cc3ccccc3)ncc2Cl)c1	-94	-	-	-	-	-	.	.
COc1ccc(C(=O)Cn2c(C)nc([N+](=O)[O-])c2Br)cc1	-	-	-	-	22.4	-	-	-
CC(C)C[C@@H]1COc2cc(N3CCCC3)ccc2S(=O)(=O)N1	.	-	.	.	.	-	.	.
O=C(COC(=O)/C=C/c1ccccc1)Nc1ccc(Cl)cn1	-	-	-	-	.	-	.	.
COC(=O)C1=CC(=O)C=C(OC)[C@@]12Oc1cc(C)cc(OC)c1C2=O	.	-	.	.	.	.	.	.
Nn1cnnc1N/N=C/c1ccc(Cl)c([N+](=O)[O-])c1	-98	-	-	-	46	-	-	-
Cc1cc(/C=C2\SC(=S)N(C)C2=O)c(C)n1-c1ccc(O)cc1	-52	-	-	-	60	-	82	82
COc1ccc(N=NC2=C(O)CC(C)(C)CC2=O)cc1	-	-	-	-	-	-	.	.
COc1cc(-c2nc(-c3ccc(NC(=O)c4ccc5c(c4)OCO5)cc3)no2)cc(OC)c1OC	-	8.0	-	-	-	-	.	.
COc1ccc2c(c1OC)C(=O)OC2C1c2c(cc3c(c2OC)OCO3)CCN1C (stereo unspecified)	-	-	-	-	-	-	.	.
SMILES	HSF1 inhib	SMARCA2 act	AI-2 QS modul	GAA850 FXN act	HSP90 inh	PG9 Ab binder	HSP90 confirm	FLuc counter
Cc1ccc(C(=O)NCCn2cc(SCC(=O)Nc3cc(C)on3)c3ccccc32)cc1	-	-	-	-	29	-	31	-
CCCCOCC1CN(CCCC)S(=O)(=O)c2c(Oc3ccc(OC)cc3)cccc2O1 (stereo unspecified)	.	-	.	.	.	-	.	.
O=C(Nc1nc2cc3c(cc2s1)OCO3)c1ccco1	.	-	-	-	25	-	69	68
COC(=O)c1ccc(CN2C(=O)[C@]3(OCCC=C[C@H]3C)c3cc(OC)ccc32)cc1	.	-	.	.	.	-	.	.
O=C(CSc1nc2ccsc2c(=O)n1CC1CCC(C(=O)O)CC1)NCCc1ccc(Cl)cc1 (stereo unspecified)	-	-	-	-	-	-	.	.
O=C(NCCc1cccc(Cl)c1)c1ccc(OC2CCN(Cc3ccccn3)CC2)cc1	-	-	-	-	22	-	19	-
CCc1ccc(C(=O)Nc2nc(C)cs2)s1	-	-	-	-	42.9	-	56.0	51.5
CCOC(=O)c1c(CSC(=N)N)n(C)c2cc(Br)c(OC(C)=O)cc12	-	-	-	-	-	-	.	.
O=C(Nc1ccc(N2CCN(C(=O)c3ccco3)CC2)cc1)c1ccc(F)cc1	-	-	-	-	-	-	.	.
Cc1nc(NC(N)=S)sc1C(=O)Nc1ccccc1	-	-	-	-	18.8	-	25.9	-
O=C(CCl)N1N=C(c2cccs2)CC1c1ccco1 (stereo unspecified)	-94.0	-	-	-	-	-	.	.
CCc1ccn2cc(-c3cc(-c4ccccc4)no3)nc2c1	-69	-	-	-	82	-	86	84
Nc1nc(-c2ccc(NC(=O)c3ccco3)cc2)cs1	-	-	-	-	28.4	-	50.6	46.0
Cc1cc2c(cc1C)-n1nnnc1C(N(Cc1ccccc1)Cc1ccccc1)C(=O)N2 (stereo unspecified)	.	-	.	.	.	-	.	.
CN1OC[C@@H]2CN(C(=S)Nc3cc(C(F)(F)F)cc(C(F)(F)F)c3)[C@H](c3ccccc3Br)C[C@@H]21	.	-	.	.	.	-	.	.
CCOC(=O)C1=C(C(=O)OCC)C2N(Cc3ccc(C#N)cc3)c3ccccc3[C@@]23C[C@@H](C(=O)OC)N(S(=O)(=O)c2c(C)noc2C)C3=N1 (stereo partly specified)	.	-	.	.	.	-	.	.
O=C(Nc1ccccc1)c1cn2ccccc2n1	-	-	-	-	37.3	-	59.4	41.2
Cc1nnc2sc(-c3ccc(N(C)C)cc3)nn2c1=O	-	-	-	-	20	-	-	-
CN1OC[C@@H]2CN3C(=Nc4cc(C(F)(F)F)cc(C(F)(F)F)c4)Sc4ccccc4[C@@H]3C[C@@H]21	.	-	.	.	.	-	.	.
Cc1ccc(-c2onc3ccc(C=O)cc23)cc1	-	-	-	-	50	-	-	-
CCN(CC)S(=O)(=O)c1cccc(C(=O)OC2CC(C)OC2=O)c1 (stereo unspecified)	-	-	-	-	16.5	-	.	.
O=C(CSc1cn(CCNC(=O)c2ccccc2)c2ccccc12)NCc1ccco1	-	-	-	-	28	-	25	-
Cc1ccccc1NC1=C/C(=N\S(=O)(=O)c2cccs2)c2ccccc2C1=O	-95	-	-	-	35	-	91	-
CC(NC(=O)CN1CCN(c2ccc(Cl)cc2)CC1)c1ccccc1 (stereo unspecified)	-	-	-	-	-	-	.	.
O=C(Nc1cccc(-c2cn3c(n2)SCC3)c1)c1ccc2ccccc2n1	-	-	-	-	50	-	31	-
CC(C)NC(=O)c1ccc2c3n(nc2c1)-c1ccc(Cl)cc1CO3	-	-	-	-	.	-	.	.
CN(C)c1ccc(/C=C(\Cl)c2nc3ccccc3s2)cc1	.	.	.	-	49	.	71	72

Screening data as filed in PubChem BioAssay.
